S2 tox: Viability Counterscreen for Primary qHTS for Inhibitors of ATXN expression. Potency, µM (doses to about 56.7 µM), most hits filed as cytotoxic. S2 cells (HEK-293 line with an ATXN2-luciferase reporter) viability, CellTiter-Fluor protease fluorescence, 24 h. 400,000 tested, 0.49% active; note: nearly all actives have a fitted effect of over 40% in size
HepG2 tox: qHTS for Inhibitors of TGF-b: Cytotox Counterscreen | 410,000 tested, 0.76% active | AID 588856, 2011 | Potency, µM (titrated, usually from 46.1 µM), most hits filed as cytotoxic | HepG2 CAGA-GFP viability, ATP luminescence, 18 h
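CellTiter-Glo luminescence gave cytotoxicity after 18 hours at 37 degrees C. The cells were HepG2 CAGA-GFP in 1% FBS DMEM, stimulated with 500 pg/mL TGF-beta after compound addition. %Activity was normalised to no-cell wells (complete cell-killing) and DMSO (no toxicity), and curves were fitted and classified.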
TGFb SMAD3 inh: qHTS for Inhibitors of TGF-b; 410,000 tested, 1.2% active; Potency, µM (series often up to 46.1 µM), most hits filed as inhibitors; HepG2 CAGA-GFP TGF-b/SMAD3 reporter, GFP fluorescence, 18 h; TGF-beta stimulated, 500 pg/mL final; note: nearly all actives have a fitted effect of over 65% in size
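Inhibition of TGF-beta-driven CAGA-GFP reporter expression in HEPG2 cells is measured by cellular GFP fluorescence after 18 h stimulation with 500 pg/mL recombinant TGF-beta in 1% FBS medium at 37 degrees C.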
DRD3 agonist: qHTS of D3 Dopamine Receptor Agonist: qHTS. D(3) dopamine receptor (Homo sapiens), P35462. D3R DiscoveRx beta-arrestin cells, luminescence, 90 min. max activation, %. 410,000 tested, 0.58% active. AID 652048, 2013; in the data active = max activation above about 30%
Target sequence (P35462 whole entry, looked up): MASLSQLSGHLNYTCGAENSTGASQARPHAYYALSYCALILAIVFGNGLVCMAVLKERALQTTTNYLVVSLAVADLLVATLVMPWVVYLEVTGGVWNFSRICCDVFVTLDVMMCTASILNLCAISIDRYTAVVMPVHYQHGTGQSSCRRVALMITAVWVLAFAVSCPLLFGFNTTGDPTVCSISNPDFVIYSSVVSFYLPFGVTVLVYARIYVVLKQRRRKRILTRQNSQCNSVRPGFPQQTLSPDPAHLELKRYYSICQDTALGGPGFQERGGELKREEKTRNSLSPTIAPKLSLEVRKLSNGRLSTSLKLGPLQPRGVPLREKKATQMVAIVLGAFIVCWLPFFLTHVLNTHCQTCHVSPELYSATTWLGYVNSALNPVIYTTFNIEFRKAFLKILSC
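Cells at 1500/well, incubated overnight, then treated with pinned compounds (dopamine as control) for 90 min at 37 degrees C. DiscoveRx reagent added for 30 - 60 minutes at room temperature; luminescence read.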
ATXN2 expr inh: Primary qHTS for Inhibitors of ATXN expression; HEK-293 ATXN2-luciferase reporter, luminescence, 24 h; Potency, µM (series often up to 57 µM), actives largely listed as inhibitors; 360,000 tested, 0.72% active; note: nearly all actives have a fitted effect of over 55% in size
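ATXN2-luciferase reporter cells (luciferase flanked by upstream and downstream ATXN2 gene portions) were treated 24 h at 37 °C with compounds at up to 57 uM. SteadyGlo luminescence gave expression; GF-AFC fluorescence gave viability.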
DRD3 antagonist: qHTS of D3 Dopamine Receptor Antagonist: qHTS; D(3) dopamine receptor (Homo sapiens), P35462; AID 652054, 2013; D3R cells, DiscoveRx beta-arrestin luminescence, antagonist mode; active compounds read low; 360,000 tested, 2.5% active; max response, negative = inhibition, %; in the data active = max response below about -50%; inconclusive = no clear call, values can overlap the other calls
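Cells expressing the human receptor were seeded at 1500 cells/well, incubated overnight at 37 degrees C in 5% CO2, then exposed to library compounds with dopamine controls for 90 minutes at 37 degrees C before luminescent detection.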
Numbers stand for hits; n = inactive; u = inconclusive; x = no result shown; ! = not confirmed by another sample; [ ] = remark or other dose. Most compounds without a hit are left out; they make up all but 4.8% or so of the library. Unless noted, calls come from the whole dose curve; as a rule, active = well fitted curve in the direction sought with a large enough effect; inconclusive = small, poorly fitted or top-dose-only effect, or another doubt; inactive = no such curve, though single readings can be large; an effect the other way counts as inactive or inconclusive.

SMILES	S2 tox	HepG2 tox	TGFb SMAD3 inh	DRD3 agonist	ATXN2 expr inh	DRD3 antagonist
NC(=O)c1ccc(OCCC(O)N2CC=C(c3ccc(F)cc3)CC2)cc1 (configuration not stated)	n	n	n	n	n	-57
COc1ccc(OC)c([C@@H](O)[C@H](C)NC(C)(C)C)c1	n	n	n	n	n	n
COc1ccc(-c2coc3c(C(=O)Nc4cc(OC)c(OC)c(OC)c4)cccc23)c(C)c1	u	n	n	n	u	n
O=C(NC1CC1)c1cn(Cc2ccccc2)nc1-c1ccccc1	n	n	n	n	n	n
Clc1ccc(CO[C@@H](Cn2ccnc2)c2ccc(Cl)cc2Cl)cc1	n	x	x	x	x	x
CCOC(=O)c1c(C)n(Cc2ccccc2)c2ccc(O)cc12	n	n	17.8µM	n	n	n
NC(Cc1ccc(Cl)cc1)c1csc(Nc2ccccn2)n1 (configuration not stated)	u	n	u	n	22µM	n
Cc1ccc(O)c(C(=O)c2cc(C(=O)NCc3ccccc3)c(=O)n(Cc3ccccc3)c2)c1	n	n	n	n	n	-69
CCCCn1nnnc1C(c1ccc(OC)cc1)N1CCC2(CC1)C(=O)NCN2c1ccccc1 (configuration not stated)	u	n	u	n	n	n
O=[As](O)(O)c1ccc(N=Nc2ccc(O)cc2)cc1	u	n	n	n	x	-99
Nc1nonc1C(=O)N/N=C/c1ccc([N+](=O)[O-])o1	n	n	16µM	n	n[11.3 µM]	u
CC(C)c1ccc(NC(=O)CN2C(=O)CN=C(c3ccccc3)c3ccccc32)cc1	u	n	n	n	n	x
O=c1nc(/C=C/c2ccc(Cl)cc2Cl)cc(C(F)(F)F)[nH]1	n	11.2µM	15.8µM	n	x	n
c1ccc(CCN2CCCCC2)cc1	x	n	n	x	x	x
O=C(Cc1c(Cl)cccc1Cl)N1CCN(Cc2ccccc2)CC1	n	n	n	n	n	-51
COc1ccccc1NC(=O)Oc1cccc(OC(=O)c2ccccc2)c1	u	n	n	n	x	n
Cc1c(C=O)c2ccccc2n1Cc1ccccc1F	n	n	1.1µM	n	n	n
COC(=O)C1=C(c2ccc(F)cc2OCc2ccccc2)C[C@@H]2CC[C@H]1N2C	u	n	n	n	n	-56
COc1ccc(OC)c(C[C@H](C)N)c1	n	x	x	n	x	x
Cc1ccsc1C(=O)C1CCCN(Cc2cccc(-n3cccn3)c2)C1 (configuration not stated)	n	n	n	n	n	-80
CNC(C)Cc1ccc2c(c1)OCO2 (configuration not stated)	n	x	x	n	n	x
O=c1[nH]c2ccccc2n1C1CCN(Cc2ccc(-c3nc4ccc(F)cc4nc3-c3ccccc3)cc2)CC1	u	x	x	n	u	-96
CC1Cc2ccccc2CN1 (configuration not stated)	x	n	n	x	x	x
CC(C)[C@]12O[C@@H]1[C@@H]1O[C@]13[C@]1(O[C@H]1C[C@@H]1C4=C(CC[C@@]13C)C(=O)OC4)[C@H]2O	x	x	x	x	0.12µM	x
CCC(=O)Nc1ccc(C(=O)OCc2ccccc2Cl)cc1	u	n	n	n	n	n
SMILES	S2 tox	HepG2 tox	TGFb SMAD3 inh	DRD3 agonist	ATXN2 expr inh	DRD3 antagonist
Cc1ccsc1C(=O)C1CCCN(Cc2ccc(-n3cccn3)cc2)C1 (configuration not stated)	n	n	u	n	n	-63
O=C(Cn1c(=O)oc2cc(S(=O)(=O)NCc3ccccc3)ccc21)Nc1cccc(F)c1	n	n	u	n	n	x
O=C1NC(=O)N(Cc2ccc(F)cc2)C(=O)/C1=C\c1ccc([N+](=O)[O-])s1	u	n	u	n	n	-55.5
CCOP(=O)(CCP(=O)(OCC)OCC)OCC.C[CH2][Sn]([Cl])([Cl])[CH2]C	u	n	u	n	19µM	u
O=S(=O)(c1ccccc1C(F)(F)F)N1CCN(c2ncnc3sccc23)CC1	n	n	13µM	n	u	n
N/C(=N\[N+](=O)[O-])N/N=C/c1ccc(O)cc1	n	n	n	n	n	n
O=S(=O)(c1ccc(F)c(F)c1F)N1CCN(c2ncnc3sccc23)CC1	n	n	u	n	n	n
CCN(CC)c1ccc(/C=C/[N+](=O)[O-])cc1	n	n	u	n	n[11.3 µM]	n
O=C(c1ccc(CNS(=O)(=O)c2ccccc2)cc1)N1CCC2(CC1)OCCO2	n	n	n	n	n	-53
CCN(C(=O)Cn1c(=O)oc2cc(S(=O)(=O)N3CCCC3)ccc21)c1cccc(C)c1	x	n	x	n	x	x
O=C(c1ccc(CS(=O)(=O)c2ccccc2)o1)N1CCC2(CC1)OCCO2	n	n	n	34	n	n
COC(=O)C1=C(c2ccc(OCc3ccccc3)cc2)C[C@@H]2CC[C@H]1N2C(=O)NCCN1CCOCC1	n	n	n	n	n	n
C[C@]12CC[C@@H]3[C@@H](CCC4=CC(=O)CC[C@@H]43)[C@@H]1CC[C@@H]2OC(=O)CCc1ccccc1	n	x	x	x	n	x
C=CC[C@H](CC(=O)N(CCO)Cc1ccccc1)C(=O)NC[C@H](OC(=O)[C@@H](CC=C)CC(=O)OC(C)(C)C)c1ccccc1	25.1µM	n	u	n	u	n
ClCCN1CCCC1	n	x	x	x	n	x
CC(C)=CCN1CC[C@]2(C)c3cc(O)ccc3C[C@H]1[C@H]2C	n	x	x	n	x	x
COc1ccc(NC(=O)CCn2cnc3onc(-c4ccc(F)cc4)c3c2=O)cc1OC	u	n	u	n	u	x
CC(Oc1ccc(Br)cc1)C(=O)N(Cc1nc(-c2ccccc2)no1)C(C)C (configuration not stated)	x	n	u	n	x	x
COc1ccccc1CN1CCN(C(=O)COc2ccccc2)CC1	n	n	n	n	n	-81
CC(C)[C@H]1C(=O)O[C@H](C(C)C)C(=O)N(C)[C@@H](C(C)C)C(=O)O[C@H](C(C)C)C(=O)N(C)[C@@H](C(C)C)C(=O)O[C@H](C(C)C)C(=O)N1C	10µM	n	5.6µM	n	7.9µM	n
CN1C(=O)/C(=C/c2cccn2-c2ccc3ccccc3c2)C(=O)NC1=S	x	n	16µM	n	u	n
Cc1[nH]c2ccc(OC(F)(F)F)cc2c1CCNCc1cccc([N+](=O)[O-])c1	n	n	u	n	u	-64

Screening results deposited in PubChem BioAssay by National Center for Advancing Translational Sciences (NCATS).
